± gives the standard deviation of the averaged measurements. In all, about 33,000 sequences were measured (“E-score (rank enrichment, -0.5 to 0.5)”: median about -0.0043, highest 2% from about 0.24 on). The sample holds the highest values, similar sequences and a random draw of the others, so the mix is not that of the screen.
tested on: 2Sp-muMax20 (muMax20 with two 2,6-bis(methyl)pyridine Cys staples); test: PBM 8-mer E-score (E-score (rank enrichment, -0.5 to 0.5)); higher = stronger preferential binding
Experimental: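 Protein binding microarray (universal PBM chip covering all 10-mers in fixed probe flanks) with chemically synthesized human Max(13-93) bHLH-LZ analogs (not full-length Max) bearing noncanonical residues (hArg, Tha, Aib, Nle at 65) and aromatic Cys staples. Read-out per 8-mer (and its reverse complement): E-score (rank-based enrichment, -0.5 to 0.5) and Z-score of median probe intensity.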

Sequence | PBM 8-mer E-score
AGTGCACA | -0.000545 ± 0.11
CTACTACA | 0.0934 ± 0.18
AATGAATG | 0.24 ± 0.098
GGCGCTAA | -0.136 ± 0.035
ATTTACGA | 0.0937 ± 0.12
GTTCTACA | 0.0307 ± 0.072
AACCCCCA | -0.297 ± 0.061
CGCATGCG | 0.286 ± 0.02
CGTTACGC | -0.173 ± 0.044
GCCACTTA | 0.0747 ± 0.039
ACGTGCAT | 0.195 ± 0.096
CCGGTCCC | -0.358 ± 0.035
AGCCCACC | -0.0175 ± 0.041
CACATAAC | 0.0249 ± 0.13
ATACAGTC | 0.0481 ± 0.076
GTATGACA | 0.158 ± 0.0027
AAAAATAT | 0.244 ± 0.024
ATCTAGTA | 0.0613 ± 0.095
GAATATAA | 0.215 ± 0.056
CCCCCACC | -0.321 ± 0.032
CTGCATTC | -0.000675 ± 0.052
CTTTCCCA | -0.0651 ± 0.061
CTGATCAA | -0.0225 ± 0.021
AAGGCGCC | 0.175 ± 0.087
GTTTAATA | 0.203 ± 0.062

Sequence | PBM 8-mer E-score
AACCCCAC | 0.136 ± 0.032
GCAGCGAA | -0.157 ± 0.066
CAATAATA | 0.247 ± 0.045
CTTAACAA | 0.05 ± 0.067
CTGTAAAA | 0.102 ± 0.0073
CCCTGGGA | -0.29 ± 0.01
AAATGTTA | 0.156 ± 0.028
CGTCCTAG | -0.188 ± 0.035
TAGTTATA | 0.255 ± 0.0097
CACGCGCA | 0.0178 ± 0.093
CTTTCGGA | -0.125 ± 0.009
AAAAGGCG | 0.0426 ± 0.024
ATATTAAC | 0.182 ± 0.0085
TGCATGCA | 0.282 ± 0.038
GAACATAA | 0.0635 ± 0.079
AATAATTA | 0.28 ± 0.019
ACCAATAG | -0.0592 ± 0.066
CTACAAAA | 0.0122 ± 0.043
AACCTACT | -0.0133 ± 0.062
GATGCGTA | 0.12 ± 0.027
TAGACATA | 0.0769 ± 0.014
AAACATGA | 0.0601 ± 0.067
CCACGTAG | -0.11 ± 0.053
CCCCTCCG | -0.0068 ± 0.12
GCAGACGC | -0.0631 ± 0.015

Sequence | PBM 8-mer E-score
ATTAACAC | 0.306 ± 0.05
CATCTTGA | 0.00562 ± 0.03
GCCCCACC | 0.237 ± 0.039
CAGTCATG | 0.0672 ± 0.14
TAAACGAA | 0.143 ± 0.00096
AGTAGAAT | 0.286 ± 0.011
ACGCATAG | -0.0802 ± 0.035
TCGGAAGA | -0.155 ± 0.038
ACGTGTTA | 0.352 ± 0.0043
CATGCACC | 0.161 ± 0.0063
CTCTTAGA | -0.116 ± 0.051
AATGCGCA | 0.229 ± 0.021
CTAGAGTC | -0.122 ± 0.025
ACAATTGG | 0.0427 ± 0.02
ATAAATAA | 0.171 ± 0.053
CCTTCACA | 0.256 ± 0.018
AAAAATTA | 0.116 ± 0.052
CAAAACTA | 0.103 ± 0.013
CTGCGTAA | -0.0976 ± 0.042
CGAAGGAA | -0.209 ± 0.023
CCTAAATA | 0.125 ± 0.0015
CTGGGATA | -0.0899 ± 0.077
AACAAATT | 0.265 ± 0.0042
ATATTATG | 0.274 ± 0.083
AATATATG | 0.303 ± 0.0091

Sequence | PBM 8-mer E-score
AGGATTTG | -0.0789 ± 0.0065
ACTAAATA | 0.249 ± 0.018
CGTCGCGA | 0.00718 ± 0.059
ACTATAAG | 0.147 ± 0.011
ATCCCCAC | 0.247 ± 0.038
AATCAACC | 0.157 ± 0.047
ACGTGCTC | 0.259 ± 0.027
AGTCTCTA | 0.0513 ± 0.038
AGGTGGAT | -0.1057 ± 0.00054
CGGGCCCG | -0.0343 ± 0.1
CCGAGCCG | -0.298 ± 0.03
TGGTGTAA | 0.135 ± 0.039
GCCCCAAA | 0.188 ± 0.0029
GGCCTCGA | -0.238 ± 0.045
CGGGACGA | -0.1379 ± 0.00041
GCTAAACA | -0.106 ± 0.062
TCGATTCA | 0.0577 ± 0.023
CTGCATGC | 0.0733 ± 0.071
AAGCTTAT | 0.25 ± 0.032
CACGGATC | -0.305 ± 0.0061
CTTCGGAA | -0.0272 ± 0.017
ATATGAAA | 0.219 ± 0.031
CTGAAGGC | -0.247 ± 0.05
GACGTGGC | 0.0114 ± 0.026
GGTATACA | 0.145 ± 0.029

Sequence | PBM 8-mer E-score
CTCCTCTA | -0.151 ± 0.013
CCATCTTA | -0.102 ± 0.052
CACGTGCA | 0.419 ± 0.027
ACCCCAGT | 0.303 ± 0.048
AAAGTATA | 0.236 ± 0.03
AACAAAAA | -0.0104 ± 0.045
ACCACGTA | -0.0775 ± 0.034
ATACTAAA | 0.145 ± 0.13
ACGCATAT | 0.333 ± 0.011
ATATAGTC | 0.238 ± 0.069
GACCCCAC | 0.131 ± 0.021
CACCTGAC | 0.0247 ± 0.0091
CGCCCACA | 0.216 ± 0.018
ATACTACA | 0.258 ± 0.033
TTCGGCAA | 0.0437 ± 0.12
TAATAAAA | 0.231 ± 0.053
AACGCGTT | 0.0704 ± 0.016
GCCTGCAA | -0.0187 ± 0.071
ATAATACA | 0.271 ± 0.0055
CAAACGGC | -0.18938 ± 4.9e-05
AGTAATGG | 0.122 ± 0.043
AACGCGTC | -0.0413 ± 0.045
TCATACGA | 0.214 ± 0.047
AGATTGGG | 0.236 ± 0.005
TGGCGTAA | 0.0766 ± 0.16

Sequence | PBM 8-mer E-score
ACGTGTGG | 0.156 ± 0.026
CTTGTTTA | -0.0208 ± 0.029
ATTCATTA | 0.176 ± 0.007
CATATATC | 0.232 ± 0.0054
GGCCCCAA | 0.00781 ± 0.067
CACTTGAA | 0.112 ± 0.02
ACACATAA | 0.24 ± 0.037
GCCCACAC | 0.076 ± 0.018
GATAATCC | -0.0127 ± 0.051
AGATATAT | 0.252 ± 0.043
ACATGTAC | 0.311 ± 0.0047
CTATATGA | 0.145 ± 0.07
GAGCATGA | 0.154 ± 0.055
ATCACCAT | 0.103 ± 0.052
ACCATATA | 0.23 ± 0.082
CAACCCCC | -0.196 ± 0.022
CTATGTGA | 0.148 ± 0.044
ATACATTC | 0.2884 ± 0.0017
AACTGATG | -0.0947 ± 0.093
AAGAGCCT | 0.00281 ± 0.074
ACGTGTCT | 0.26 ± 0.046
TATATAGA | 0.166 ± 0.025
TCGCCCCA | 0.246 ± 0.013
CCTTGCCA | -0.0434 ± 0.087
CTGGGCGC | 0.0231 ± 0.038

Sequence | PBM 8-mer E-score
GTTGAAGA | 0.0675 ± 0.033
ACAAGTCA | 0.0779 ± 0.031
CGCCCACG | -0.0323 ± 0.074
AACACGTC | 0.0953 ± 0.04
AGCCGTTA | -0.114 ± 0.018
CCGGGAAA | -0.0853 ± 0.032
GAAGTCTA | 0.0975 ± 0.1
ATACATAA | 0.0924 ± 0.008
AAATAGGT | 0.241 ± 0.0095
AATAATGT | 0.241 ± 0.044
CCCCCGAA | -0.24 ± 0.13
CCTACTAG | 0.107 ± 0.023
GAATATTA | 0.22 ± 0.026
AGGATCAC | 0.0434 ± 0.0027
CGTAGTTC | -0.126 ± 0.036
ATCTACTC | -0.0118 ± 0.032
CAAAATTA | 0.15 ± 0.063
AAAATTAA | 0.126 ± 0.057
CTCCTGCA | -0.0859 ± 0.085
CAAAAGTG | 0.11 ± 0.016
ACAAACGC | -0.0614 ± 0.035
GTCATATA | 0.207 ± 0.099

— the supplement of paper PMC12636033
